# From PubChem BioAssay AID1347120 (National Center for Advancing Translational Sciences (NCATS), 2019)
# The campaign covered roughly 390,000 compounds. About 930 (0.24%) were called active. Another 5% or so got no clear call; they are omitted. The call rests on the fitted dose curve; in most records, active means well fitted activation curve with a large enough effect; inconclusive means small, poorly fitted or top-dose-only effect; inactive means no such curve, though single readings can be large or run the other way. The list comes from a sample in which actives are over-represented; it also holds similar structures and randomly drawn compounds. A call without a number means that no potency is given here.
# Experiment: qHTS for Suppressors of FUS Proteinopathy: Primary screen using FUS-linked yeast assay; further: nearly all actives have a fitted effect of over 55% in size
# Details: S. cerevisiae FUS-expressing, OD600, 24 h; Potency: growth rescue; series mostly up to 76.6 µM
# Excerpt: Several widespread neurodegenerative diseases, including Alzheimer disease, Huntington disease, Frontotemporal Lobar Degeneration (FTLD) and Amyotrophic Lateral Sclerosis (ALS), share a common pathological feature, namely accumulation of specific protein aggregates in diseased tissue. These diseases which is associated with protein misfolding (proteinopathies) have become increasingly problematic as the population ages and life expectancies are extended. Most proteinopathies are currently incurable, a situation confounded by the fact that the basis of neurodegeneration is generally poorly understood. There exists urgent and significant need to find therapeutics that can inhibit the toxicity associated with protein aggregation. A novel approach to understand the underlying mechanisms of neurodegenerative diseases has recently emerged in which the disease conditions are modeled in the yeast (Saccharomyces cerevisiae), a tractable eukaryotic organism with conserved protein quality control mechanisms. Yeast offers quick and reliable genetic manipulations and can be easily tailored to high-throughput screening (HTS).
# For this project, a yeast model of the FUS proteinopathies (a spectrum of neurodegenerative diseases that include ALS and a subtype of FTLD) was generated and employed. The cytoplasmic accumulation of the DNA/RNA-binding protein FUS (also known as TLS) is causative to both familial and sporadic forms of ALS and FTLD. This yeast model recapitulates neuronal pathology by showing severe cytotoxicity associated with cytoplasmic accumulation of FUS aggregates and a specific interaction between FUS and TDP-43, another ALS-associated protein. […] Specifically, the cellular accumulation of misfolded FUS that disrupts RNA homeostasis in both yeast and higher eukaryotes. This model was validated to be suitable for quantitative HTS (qHTS) use for finding genetic or chemical factors that restore growth. […] Identified compounds that inhibits FUS-yeast toxicity is flagged, re-acquired, and validated for further investigation and optimization.
# NIH Chemical Genomics Center [NCGC]
# NIH Molecular Libraries Probe Production Centers Network [MLPCN]
# Assay Submitter (PI): Frank Shewmaker PhD, Uniformed Services University of the Health Sciences
# Compound CP55940 was used as the positive control. Column 1 was treated with CP55940 titration from 92uM (final concentration, 1:2 dilution), while Column 2 was treated with top dose 92uM. Columns 3 and 4 were treated with DMSO only as negative control to assess background and noise signal.
# Four hundred fifty microliter of cultured yeast (in 20mL rich medium) provided by Dr. Shewmaker lab was incubated at 30C at 99% humidity for 3hr. The culture was then spun down at 4000rpm for 5min and the cell pellet was resuspended in 2mL of Sdmin Media + ALU(330) + 2.5% Raffinose. One hundred microliter of the suspension was added to 900uL of water and OD of the solution was obtained. Twenty mL of responding medium (provided by Shewmaker lab) + 2.5% raffinose was added to ensure cell density of 0.1; the solution was incubated overnight. Working cell solution (FUS-yeast in Sdmi + Sdmi + 1X ALU + 2% galactose media) was prepared (final OD at 0.005) and 3uL was dispensed in a 1536-well Aurora high based clear bottom assay plates. Controls and library compounds (at various final concentrations from 40uM to 0.32uM) were added using a 1536-well pin array using the Kalypsys pin-tool. The plates were then incubated for 24hrs in a cell-culture incubator (30C; 99% humidity). Absorbance at 600nm was then read using the PerkinElmer ViewLux plate reader.
# Potency means the concentration at half of the fitted maximal effect.
row,Structure (SMILES),Potency
1,Cc1nc(SCCOc2ccc(Cl)cc2)[nH]c(=O)c1Cc1ccccc1,inactive
2,CCOCCCn1c(SCC(=O)Nc2ccc(CC)cc2)nc2ccccc2c1=O,inactive
3,COc1cccc(OC)c1OCCN1CCN(C(=O)c2ccco2)CC1,inactive
4,CCN(CC(=O)Nc1ccc(Cl)c(S(=O)(=O)N(C)C)c1)Cc1nc2ccccc2c(=O)[nH]1,31.6 µM (active)
5,CCc1ccc(NC(=O)CCCc2nnc3n(CCCOC)c(=O)c4sccc4n23)cc1,inactive
6,CCCCOc1ccc(CN2C(=O)C(=O)c3cc(Br)cc(C)c32)cc1OC,inactive
7,O=C(Nc1nc2c(s1)CCCC2)c1ccccc1F,inactive
8,CCc1ccccc1NC(=O)CSc1nnc(-c2ccccc2)c(-c2ccccc2)n1,inactive
9,O=C(CNC(=O)Cc1ccccc1)NCC(=O)OCC(=O)c1ccccc1Cl,inactive
10,O=C(CSc1nccn1C1CCCC1)Nc1cc(C(F)(F)F)ccc1Cl,inactive
11,Cc1ccc(Nc2cc(=O)n(C3CCCCC3)c(=O)[nH]2)cc1C,inactive
12,CCOC(=O)C1=C(C)NC2=C(C(=O)CC(C)(C)C2)C1c1ccsc1 (stereo not given),inactive
13,Cc1ccc(N2C(=O)C3N=NN(CC(=O)N4N=C(c5cccc6ccccc56)CC4c4ccccc4)C3C2=O)cc1 (stereo not given),14.1 µM (active)
14,Cc1ccc(C)c(Cn2c(CCCNC(=O)C3CCCCC3)nc3ccccc32)c1,inactive
15,COc1ccc(CCNC(=O)c2nn(C)c3c2CSc2ccccc2-3)cc1OC,inactive
16,Cc1ccc(Cl)cc1-n1ncc2c(N3CCC(C(N)=O)CC3)ncnc21,inactive
17,Cc1cccc(NC(=O)N(Cc2cc3cc(C)cc(C)c3[nH]c2=O)CC2COCCO2)c1 (stereo not given),35.5 µM (active)
18,CCc1cc2c(cc3c(=O)n(CC(=O)NCCc4ccc(OC)c(OC)c4)ncn32)s1,inactive
19,CC(C)NC(=O)Nc1cccc2c1O[C@@H](CN(C)S(=O)(=O)c1ccc(F)cc1)[C@@H](C)CN([C@H](C)CO)C2=O,inactive
20,Cc1ccc(-c2cn3c(n2)sc2cc(C(=O)NCCCc4ccccc4)ccc23)cc1,inactive
21,COc1ccccc1-c1cc(C(F)(F)F)nc(S(=O)(=O)CCCC(=O)Nc2ccc(F)cc2F)n1,inactive
22,CC1CCc2sc(C(=O)N/N=C/C3CCCCC3)cc2C1 (stereo not given),inactive
23,CCCn1c2ccccc2c2cnn(CC(=O)NCC3CCN(Cc4ccc(C)cc4)CC3)c(=O)c21,inactive

row,Structure (SMILES),Potency
1,CN(C)S(=O)(=O)c1cccc(NC(=O)COc2ccc3ccccc3c2)c1,22.4 µM (active)
2,Cn1c(=O)c(=O)n(C)c2cc(NC(=O)c3ccccc3Br)ccc21,inactive
3,Cc1ccc(NC(=O)CSc2nc3ccccc3c3nc(CCn4cncc4C)nn23)cc1F,inactive
4,CCc1ccccc1NC(=O)N1CCN(C(=O)c2nsc3ccccc23)CC1,inactive
5,Cc1ccc(CNC(=O)CCc2c(C)nc3c(c(C)nn3-c3ccccc3)c2C)cc1,inactive
6,Cc1ccc2nc(N3CCN(c4cccc(Cl)c4)CC3)c3nnnn3c2c1,inactive
7,CC(=O)Nc1ccc(NC(=O)CCCc2nc(-c3ccc(C(C)(C)C)cc3)no2)cc1,inactive
8,CCN1CCN(CCCNC(=O)c2ccc3c(c2)sc2nc(-c4ccc(OC)cc4)cn23)CC1,inactive
9,CN(C(=O)c1ccc2c(c1)N(Cc1cccc(Cl)c1)C(=O)c1ccccc1S2=O)C1CCCCC1 (stereo not given),inactive
10,CCOc1ccc(NC(=O)c2c(NC(=O)Cc3ccccc3)sc3c2CCCCC3)cc1,inactive
11,CN(c1ccccc1)S(=O)(=O)c1ccc(NC(=O)COc2ccccc2)cc1,inactive
12,O=C1CCC/C=C\C[C@@H](CC(=O)N(CCO)Cc2ccccc2)C(=O)NCCO1,inactive
13,CCOC(=O)C1=C(C)NC(SC)=NC1c1ccccc1 (stereo not given),inactive
14,CC(C)(C)OC(=O)C[C@@H]1C/C=C\C[C@@H](CC(=O)N[C@H](CO)Cc2ccccc2)C(=O)NCCOC1=O,inactive
15,CC(C)c1ccc(NC(=O)c2ccc3c(O)c(S(=O)(=O)c4ccccc4)c(=O)[nH]c3c2)cc1,inactive
16,CCOc1ccc(N=Cc2c(O)n(-c3cccc(C)n3)c(=O)c3ccccc23)cc1,8.91 µM (active)
17,Cc1cc(N2C(=O)C(=O)/C(=C(/O)c3ccccc3)C2c2cccc(Br)c2)no1 (stereo not given),inactive
18,CCC1CCCCN1Cc1c(O)ccc2c(=O)c(Oc3ccccc3Cl)c(C(F)(F)F)oc12 (stereo not given),inactive
19,CN1C(=O)c2[nH]nc(-c3ccc(F)cc3)c2C1c1ccccn1 (stereo not given),inactive
20,COc1cc(OC)c(NC(=O)c2cc(S(=O)(=O)N3CCCC3)cn2C)cc1Cl,inactive
21,CCCCCN(C(=O)CCC(=O)OCC(=O)NC1CCC(C)CC1)c1c(N)n(CCCC)c(=O)[nH]c1=O (stereo not given),31.6 µM (active)
22,Cc1cc(N2C(=O)C(=O)/C(=C(/O)c3ccc(Cl)cc3)C2c2cccc(Br)c2)no1 (stereo not given),inactive
